The values that follow come from PubChem BioAssay.

Several values for one entry are separate records, joined by “and”; a condition that tells them apart may be missing. Identical values can stand only once. Activity calls are given as the source filed them.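 The calls were made as follows, unless noted: active = visual image review flags a hit and inhibition of aggregation exceeds 20%; inconclusive = visual hit but inhibition at or below 20%; inactive = no hit on visual image review.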

A short description of assay [1]: inhibitors of TNFa-induced NFkB p65 translocation, primary screen, imaging, HUVEC, MLSMR starter and 10KST1 sets (AID 438;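 active = inhibition above 20% together with a positive visual image hit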;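 also: compound added about 3h40 before a 20 min TNFalpha stimulation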;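 as to inhibition: signal is the nuclear over cytoplasmic p65 intensity ratio per well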). The conditions noted are these: HUVEC TNFa-induced p65 nuclear translocation; cell count: measured here: nuclei count (cytotoxicity indicator), at 2.08 µM; inhibition: at 2 µM, stronger effect = higher value, 0% TNFa-plus-vehicle, 100% no-TNFa wells.
A short description of assay [2]: reduction of polyQ htt aggregates in cells – imaging, exon1htt(103Q)mCFP cells, high-content imaging, primary screen (AID 483).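 Also: compound exposure lasted 3 days before fixation.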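 As to nuclei count: percent of the per-plate median nuclei count of sample wells.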 The settings on record: exon1htt(103Q)mCFP cell line, aggregate imaging, at 2 µM; inhibition of aggregation: stronger effect = higher value; nuclei count: measured here: cell count, toxicity.
A short description of assay [3]: endothelial E-selectin expression blockers – imaging, HUVEC, immunofluorescence, MLSMR starter and 10KST1 sets, primary screen (AID 487;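 active = visually confirmed hit in the image check and inhibition above 20%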;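 as to inhibition: signal is fraction of cell area covered by stained E-selectin grains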;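 as to nuclei count: 100% = median nuclei count of all wells on the same plate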). The conditions noted are these: HUVEC TNFalpha-induced E-selectin immunofluorescence imaging, at 2 µM; inhibition: stronger effect = higher value; nuclei count: measured here: cell number, toxicity.
A short description of assay [4]: Primary imaging screen for DUSP6 inhibitors that restore phospho-Erk in transfected HeLa cells, chemical complementation (AID 609;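 active = compounds giving at least 50% inhibition in the cell-based MKP-3 phosphatase rescue imaging test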;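 as to inhibition: phospho-Erk level distribution per well compared with pooled transfected vehicle control wells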). The settings on record: HeLa MKP-3 transfected, phospho-Erk imaging KS statistic, at 10 µM, cells stimulated with TPA for 15 min.
The target in assay [5] is Dual specificity protein phosphatase 6 (Homo sapiens) (UniProt Q16828). The description is as above. The conditions noted are these: HeLa MKP-3 transfected, phospho-Erk imaging KS statistic; at 10 µM; stronger effect = higher value; cells stimulated with TPA for 15 min.
For assay [6], the target named is Voltage-gated potassium channel subunit beta-2 (Rattus norvegicus) (UniProt P62483). In words: inhibitors of rat Kvbeta2 reductase activity – biochemical, NADPH fluorescence, primary screen (AID 622;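 active = fluorescence slope higher than the sample average by over 3 SD, cut at about -0.22 in these data, passing the limit was not always enough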;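 also: slope of raw intensity against log time taken from 70 to 1610 s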). The conditions noted are these: recombinant KvBeta, 4-cyanobenzaldehyde reduction, at 10 µM, stronger effect = higher value.
For assay [7] the target is unchanged. In words: enhancers of rat Kvbeta2 NADPH turnover – biochemical, NADPH fluorescence, primary screen (AID 623;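 active = NADPH fluorescence slope more negative than the mean of all samples by about 3 SD, 99.7% confidence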;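 also: fluorescence intensity change per second fitted from 20 to 320 s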). The conditions noted are these: Recombinant KvBeta, NADPH fluorescence decrease slope, 10 min; at 10 µM; stronger effect = lower value.
The target in assay [8] is Alpha-2C adrenergic receptor (Homo sapiens) (UniProt P18825). Briefly: compounds altering alpha2C-coupled GIRK flux – cell-based, HEK293 alpha2C/GIRK1/2, thallium flux, primary screen (AID 624;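 active = fluorescence slope after compound addition differing from the mean of all screened samples at 99.7% confidence, in either direction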;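 also: slope of fluorescence ratio to pre-addition baseline per second over 15 to 24 s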). The settings on record: thallium flux BTC fluorescence, at 10 µM, actives lie on both sides.
Assay [9] is described as follows: inhibitors of larval lipid processing in zebrafish, primary screen, whole organism, PED6 fluorescence, gall bladder and intestine (AID 686;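 active = a full or partial loss of lipid-probe fluorescence in the fish gall bladder, intestine or both, judged by eye; inactive = no fluorescence loss, or compound toxic to the fish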;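 also: larvae 5 to 7 days old with five fish per well; signal comes from phospholipase A2 cleavage of quenched PED6 carried via bile; overnight exposure to compound and PED6 before scoring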). The settings on record: Zebrafish larvae PED6 lipid processing, fluorescence scoring; screened at 20 µM (by protocol).
Assay [10] in a line: loss of swimming-algae plug formation – whole organism, Chlamydomonas reinhardtii, WT vs cilia-less mutant, absorbance, 96-well, primary screen (AID 463189;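 active = inhibition at or above 50% relative to wild type and mutant plate controls; inactive = inhibition below 50%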;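 also: 0% = wild type cc124 cells in DMSO and 100% = ciliumless bld1 mutant cells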). The conditions noted are these: Chlamydomonas reinhardtii gravitaxis, OD600 absorbance, 2 days; at 10 µM; stronger effect = higher value.
Assay [11] can be described thus: blockers of RIG-like receptor reporter activation – cell-based, Sendai virus stimulus, luciferase, 10K MLSCN set, TLR/RLR signaling modifier project, primary screen (AID 602276;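 active = inhibition at or above 50% at 10 µM; inactive = inhibition below 50%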;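 also: firefly luciferase from ISG56 promoter only with Renilla not read in this screen; 0% = Sendai virus plus DMSO and 100% = medium plus DMSO without virus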). The conditions noted are these: HEK293 RL24 IRF3 luciferase reporter, at 10 µM, stronger effect = higher value.
A short description of assay [12]: TLR3 IRF3 reporter activation blockers – cell-based, poly I:C stimulus, luciferase, 10K MLSCN set, primary screen (AID 602277;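 active = inhibition of the reporter signal at or above 50%; inactive = inhibition below 50%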). The conditions noted are these: HEK293-TLR3 RL24 IRF3 luciferase reporter, at 10 µM, stronger effect = higher value.
[13] abbreviates: measured here: cell density z-score.
[14] abbreviates: measured here: nuclear c-Myc green intensity z-score.
[15] abbreviates: measured here: nuclear pErk red intensity z-score, stronger effect = higher value.

Sequence of Voltage-gated potassium channel subunit beta-2 (Rattus norvegicus) (P62483 whole entry, looked up): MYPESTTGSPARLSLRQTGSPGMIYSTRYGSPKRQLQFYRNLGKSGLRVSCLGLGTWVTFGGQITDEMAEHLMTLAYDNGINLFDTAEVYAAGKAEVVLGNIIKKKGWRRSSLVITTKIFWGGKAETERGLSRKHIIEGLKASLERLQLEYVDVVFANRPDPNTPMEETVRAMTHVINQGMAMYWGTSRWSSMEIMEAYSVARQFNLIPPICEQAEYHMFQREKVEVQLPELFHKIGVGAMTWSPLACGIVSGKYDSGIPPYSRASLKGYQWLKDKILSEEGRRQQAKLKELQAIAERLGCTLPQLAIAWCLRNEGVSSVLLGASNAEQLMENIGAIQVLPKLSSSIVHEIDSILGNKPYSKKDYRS
Sequence of Alpha-2C adrenergic receptor (Homo sapiens) (P18825 whole entry, looked up): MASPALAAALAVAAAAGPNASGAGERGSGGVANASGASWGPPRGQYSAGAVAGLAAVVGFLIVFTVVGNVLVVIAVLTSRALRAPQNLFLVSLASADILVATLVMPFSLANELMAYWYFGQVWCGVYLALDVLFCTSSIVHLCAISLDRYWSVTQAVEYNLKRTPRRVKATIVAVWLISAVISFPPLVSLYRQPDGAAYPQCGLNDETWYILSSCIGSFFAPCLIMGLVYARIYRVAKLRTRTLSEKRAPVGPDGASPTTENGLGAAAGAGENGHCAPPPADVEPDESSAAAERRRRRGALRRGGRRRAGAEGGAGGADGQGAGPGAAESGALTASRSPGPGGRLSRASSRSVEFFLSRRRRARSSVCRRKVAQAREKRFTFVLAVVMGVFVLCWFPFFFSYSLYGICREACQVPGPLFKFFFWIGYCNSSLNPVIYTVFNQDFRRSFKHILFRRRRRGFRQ
Sequence of Dual specificity protein phosphatase 6 (Homo sapiens) (Q16828 whole entry, looked up): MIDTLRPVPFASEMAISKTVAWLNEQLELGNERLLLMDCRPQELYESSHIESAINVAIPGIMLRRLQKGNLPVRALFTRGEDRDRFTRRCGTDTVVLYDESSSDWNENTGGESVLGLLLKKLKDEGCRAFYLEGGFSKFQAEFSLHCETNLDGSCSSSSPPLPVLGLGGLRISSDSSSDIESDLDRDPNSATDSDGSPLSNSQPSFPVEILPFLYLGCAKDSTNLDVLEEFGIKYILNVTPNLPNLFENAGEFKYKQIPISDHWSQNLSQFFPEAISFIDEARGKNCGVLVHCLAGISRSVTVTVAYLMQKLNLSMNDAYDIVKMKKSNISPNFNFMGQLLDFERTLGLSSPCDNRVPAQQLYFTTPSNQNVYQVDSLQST

For the compound `Cn1c(=O)n(CCC(=O)O)c2ccccc21`, the cell count in [1] is 429. Moreover, the inhibition in assay [1] is -3.4% (inactive); in [3], -65.4% (inactive); in assay [5], -9.7% (inactive); in assay [10], 1.78% (inactive); in assay [11], 16.2% (inactive); in assay [12], 22.9% (inactive). Moreover, in assay [2], the inhibition of aggregation was 7.9% (inactive). The nuclei count in assay [2] was 96.9%; in [3], 159%. Further, the z-score in assay [4] (setting [13]) is -0.862; in [4] (setting [14]), -1.01; in [4] (setting [15]), 0.787. For the same compound, the fluorescence slope in assay [6] is -0.405 (inactive). In assay [7], the NADPH fluorescence slope was -5.3e-05 (inactive). The slope in [8] was 0.00491 (inactive). In [9], the compound was called inactive.

`CCN(CC)CCCC1(CN)OCCc2ccccc21` (stereo not given): in assay [1], the cell count turned out to be 475. Besides, the inhibition in assay [1] is -12.9% (inactive); in assay [3] it was -55.8% (inactive); in assay [5], 17% (inactive); in assay [10], 24.5% (inactive); in [11], 5.61% (inactive); in assay [12] it was 50.5% (active). Moreover, the inhibition of aggregation in assay [2] is -31.3% (inactive). Besides, the nuclei count in [2] was 86.5%; in assay [3], 104%. The z-score in assay [4] (setting [13]) is 1.04; in [4] (setting [14]), 0.0892; in assay [4] (setting [15]) it was -0.524. Further, in assay [6], the fluorescence slope is -0.378 (inactive). Moreover, the NADPH fluorescence slope in assay [7] is -6.2e-06 (inactive). Further, in assay [8], the slope is 0.00288 (inactive). The compound was classed as inactive in assay [9].

For `COc1ccc2c(c1OC)C(=O)OC2C1c2c(cc3c(c2OC)OCO3)CCN1C` (stereo not given), the cell count in assay [1] is 463 and 544. Further, the inhibition in assay [1] is -10.9% (inactive) and 0.8% (inactive); in [3], -43.9% (inactive) and -115% (inactive); in [5], 5.42% (inactive); in assay [10], 19.2% (inactive); in [11], 23.1% (inactive) and 13.1% (inactive); in [12], 29.1% (inactive) and 24% (inactive). Also, in assay [2], the inhibition of aggregation was -1% (inactive) and -12.6% (inactive). Moreover, the nuclei count is 101% and 94.4% in [2]; 132% and 119% in assay [3]. Also, the values for the z-score in assay [4] (setting [13]), in assay [4] (setting [14]) and in assay [4] (setting [15]) were 1.55, -0.813 and -0.77, respectively. Further, the fluorescence slope in assay [6] is -0.541 (inactive) and -0.459 (inactive). Further, the NADPH fluorescence slope in assay [7] is 7.5e-05 (inactive) and -6e-05 (inactive). The slope in assay [8] is 0.0053 (inactive) and 0.00526 (inactive). The compound was classed as inactive in [9].

On to `O=C(c1cccc2ccccc12)N1CCC(N2CCN(c3ccccc3)CC2)CC1`, for which the cell count in assay [1] was determined as 373. The inhibition was -1.4% (inactive) in [1]; -64.1% (inactive) in assay [3]; 13.2% (inactive) in assay [5]; 29.4% (inactive) in assay [10]; 4.24% (inactive) in assay [11]; 21.4% (inactive) in assay [12]. In [2], the inhibition of aggregation is 12.1% (inactive). For the same compound, the nuclei count was determined as 95.9% in assay [2] and 81.4% in assay [3]. Further, the figures for the z-score in [4] (setting [13]), in assay [4] (setting [14]) and in [4] (setting [15]) were 0.565, 1.38 and -0.642, respectively. The fluorescence slope in [6] is -0.528 (inactive). In [7], the NADPH fluorescence slope is -1.2e-05 (inactive). In [8], the slope was 0.00499 (inactive). In [9], the compound was called inactive.

For the compound `CC(=O)OCC(=O)[C@@]1(O)[C@H](C)C[C@H]2[C@@H]3CCC4=CC(=O)C=C[C@]4(C)[C@@]3(F)[C@@H](O)C[C@@]21C`, the cell count in assay [1] came out at 499. Moreover, the inhibition is -5.8% (inactive) in [1]; -54.1% (inactive) in assay [3]; -4.44% (inactive) in assay [5]; 26.6% (inactive) in assay [10]; 14.1% (inactive) in assay [11]; 31.9% (inactive) in assay [12]. Also, the inhibition of aggregation in assay [2] was 0.4% (inactive). In addition, the nuclei count in assay [2] was 45.5%; in [3] it was 112%. The values for the z-score in assay [4] (setting [13]), in assay [4] (setting [14]) and in assay [4] (setting [15]) were -0.698, 0.622 and -0.569, respectively. The fluorescence slope in assay [6] is -0.495 (inactive). For the same compound, the NADPH fluorescence slope in [7] is -3.4e-05 (inactive). The slope in assay [8] is 0.00493 (inactive). Also, the compound was called inactive in [9].

Turning to `COc1ccc(OC)c(C2=Nn3c(nnc3C3CCCCC3)SC2)c1`, in [1], the cell count worked out at 580. Further, the inhibition is -3.9% (inactive) in assay [1]; -38.3% (inactive) in assay [3]; 2.92% (inactive) in assay [5]; 25.7% (inactive) in [10]; 5.58% (inactive) in [11]; 19.6% (inactive) in assay [12]. Moreover, in assay [2], the inhibition of aggregation is 18.9% (inactive). In addition, the nuclei count in [2] was 77.4%; in [3], 118%. Moreover, the z-score in [4] (setting [13]) was -0.0238; in assay [4] (setting [14]), 2.3; in assay [4] (setting [15]), -0.394. Also, in [6], the fluorescence slope is -0.431 (inactive). The NADPH fluorescence slope in assay [7] was -0.000148 (inactive). In addition, in [8], the slope is 0.00512 (inactive). Moreover, the result in assay [9] was inactive.

With `COCCc1ccc(OCC(O)CNC(C)C)cc1` (stereo not given), the cell count in assay [1] was 534. In addition, the inhibition in assay [1] is 1.4% (inactive); in assay [3], -71.5% (inactive); in assay [5] it was 8% (inactive); in assay [10], -6.24% (inactive) and 33.7% (inactive); in assay [11], 15.3% (inactive); in assay [12], 32.2% (inactive). The inhibition of aggregation in assay [2] was -4.4% (inactive). Also, the figures for the nuclei count in assay [2] and in assay [3] were 85.7% and 108%, respectively. Also, the z-score in assay [4] (setting [13]) was -1.75; in [4] (setting [14]), 1.07; in assay [4] (setting [15]), 0.0458. Also, the fluorescence slope in [6] is -0.46 (inactive). Further, the NADPH fluorescence slope in assay [7] was -3.7e-05 (inactive). Moreover, in [8], the slope was 0.00577 (inactive). Further, the compound was classed as inactive in assay [9].

As for `CN(C)CCOc1ccccc1Cc1ccccc1`, the cell count in [1] was found to be 539. Moreover, the inhibition in assay [1] is 5.9% (inactive); in assay [3], -66.7% (inactive); in [5], 10.2% (inactive); in assay [10], 147% (active); in assay [11] it was 17.7% (inactive); in [12], 43% (inactive). Also, the inhibition of aggregation in assay [2] was -17.6% (inactive). Besides, the figures for the nuclei count in [2] and in [3] were 92.7% and 118%, respectively. Besides, the z-score in [4] (setting [13]) was -0.59; in assay [4] (setting [14]) it was 1.74; in assay [4] (setting [15]), -0.949. The fluorescence slope in assay [6] is -0.506 (inactive). In assay [7], the NADPH fluorescence slope is 2.6e-05 (inactive). Besides, the slope in assay [8] is 0.00455 (inactive). In addition, the compound was called inactive in [9].

As to `CC1(C)Cc2c(C#N)c(SCCC#N)nc(N3CCOCC3)c2CS1`, the cell count in assay [1] stood at 632. The inhibition is -13% (inactive) in assay [1]; -104% (inactive) in assay [3]; 28.6% (inactive) in [5]; -1.16% (inactive) in assay [10]; 15.2% (inactive) in assay [11]; 18.7% (inactive) in [12]. For the same compound, the inhibition of aggregation in assay [2] is -5.8% (inactive). Also, the values for the nuclei count in [2] and in [3] were 106% and 132%, respectively. In addition, the z-score in [4] (setting [13]) was 0.7; in assay [4] (setting [14]), -1.52; in [4] (setting [15]), -1.34. Also, in assay [6], the fluorescence slope is -0.343 (inactive). Moreover, in [7], the NADPH fluorescence slope is -8.5e-06 (inactive). In [8], the slope is 0.0053 (inactive). Further, the compound was classed as inactive in [9].

As to `C[C@]12C=CC(=O)C=C1CC[C@@H]1[C@@H]2[C@@H](O)C[C@@]2(C)[C@H]1CC[C@]2(O)C(=O)COC(=O)CCC(=O)O`, the cell count in assay [1] came to 671. In addition, the inhibition was -6.3% (inactive) in [1]; -27.3% (inactive) in assay [3]; 19.2% (inactive) in assay [5]; 15.8% (inactive) in [10]; 6.58% (inactive) in [11]; 46.6% (inactive) in assay [12]. Moreover, the inhibition of aggregation in [2] was 6.5% (inactive). Besides, the nuclei count turned out to be 85.8% in assay [2] and 120% in [3]. Moreover, the values for the z-score in assay [4] (setting [13]), in [4] (setting [14]) and in assay [4] (setting [15]) were 1.3, 0.17 and -0.0671, respectively. Also, the fluorescence slope in assay [6] was -0.471 (inactive). In assay [7], the NADPH fluorescence slope was -8e-05 (inactive). For the same compound, in assay [8], the slope was 0.00574 (inactive). In addition, the compound was classed as inactive in assay [9].
